Assay outcomes from PubChem BioAssay.
ALOX12 inh = blocks human arachidonate 12S-lipoxygenase; P18054; purified 12hLO, xylenol orange hydroperoxide absorbance; Potency, µM (top dose mostly 108 µM), without a hit: at the top dose activity change, negative = inhibition, hits mostly inhibitors; 580,000 compounds, 1.1% hits; also: % is scaled to controls: 0 for no effect and ±100 for the full control effect
Target sequence (P18054 whole entry, looked up): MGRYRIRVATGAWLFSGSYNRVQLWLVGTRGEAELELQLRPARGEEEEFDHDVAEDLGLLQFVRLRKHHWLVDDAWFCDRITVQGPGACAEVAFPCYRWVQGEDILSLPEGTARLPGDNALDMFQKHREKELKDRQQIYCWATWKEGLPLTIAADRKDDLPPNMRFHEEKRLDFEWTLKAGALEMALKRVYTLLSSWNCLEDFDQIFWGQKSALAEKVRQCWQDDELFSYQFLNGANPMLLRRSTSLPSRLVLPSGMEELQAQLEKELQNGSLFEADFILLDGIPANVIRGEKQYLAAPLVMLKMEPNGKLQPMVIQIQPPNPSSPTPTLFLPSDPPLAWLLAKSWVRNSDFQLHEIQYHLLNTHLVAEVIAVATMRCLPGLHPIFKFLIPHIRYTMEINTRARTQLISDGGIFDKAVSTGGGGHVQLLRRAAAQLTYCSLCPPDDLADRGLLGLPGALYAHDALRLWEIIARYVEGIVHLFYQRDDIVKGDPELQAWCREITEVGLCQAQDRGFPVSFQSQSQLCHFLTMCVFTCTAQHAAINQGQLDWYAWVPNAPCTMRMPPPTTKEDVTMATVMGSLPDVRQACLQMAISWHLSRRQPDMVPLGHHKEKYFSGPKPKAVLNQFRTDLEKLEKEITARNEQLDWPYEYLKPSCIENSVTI
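Purified human 12hLO (150 nM final) in 25 mM Hepes, 0.01% Triton X-100, pH 7.0 was preincubated 15 min at room temperature with compound. Then 40 uM arachidonic acid was added, 30 min. Hydroperoxide was read by Fe-XO absorbance ratio 573/405 nm.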
PTHR1 ag = agonists of human PTHR1 parathyroid hormone receptor. Q03431. 410,000 compounds, 0.075% hits. Potency, µM (highest dose often 115 µM), for inactives: at the highest dose activation, actives largely listed as activators. AID 743266. HEK293 GP2 PTHR1 cells, GloSensor cAMP luminescence, 1 h; also: nearly all actives have a fitted effect of over 55% in size
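HEK-293-derived GP2 cells expressing PTHR1 and a GloSensor cAMP reporter, 3,000/well, plated overnight, given luciferin plus IBMX (each 0.5 mM as added) for 1 h at 37 °C, then compound for 1 h at 37 °C. Luminescence was read after 15 min at room temperature.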
GLP1R inv ag = GLP-1 receptor (human) inverse agonism; HEK293 GLP-1R CRE-luciferase, luminescence, 24 h; GLP-1R form is constitutively active; Potency, µM (titrated, usually from 38.3 µM), inactives show at the highest dose activity change, negative = inhibition, actives largely listed as inhibitors; 410,000 compounds, 1.6% hits; P43220; also: % is scaled to controls: 0 for no effect and ±100 for the full control effect; nearly all actives have a fitted effect of over 55% in size
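Assay principle: reduced luminescence from a cAMP-responsive reporter in HEK293 cells co-expressing a constitutively active GLP-1R. Conditions: 24 hr compound incubation, 37 deg C, 5% CO2.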
GLP-1R agonist = GLP-1 receptor (human) agonism | P43220 | HEK293 GLP-1R CRE-luciferase, luminescence, 4-6 h; cells express a hypersensitive GLP-1R form | Potency, µM (highest dose often 45.6 µM), without a hit: at the highest dose activation, hits mostly activators | 380,000 compounds, 0.007% hits | AID 624172; also: % of control where 0% means no effect
Glioma ERSR ind = induces the endoplasmic reticulum stress response in human glioma cells; U87-MG GRP78 promoter luciferase reporter, 16 h; Potency, µM, for inactives: top-dose activation, hits mostly activators; 420,000 compounds, 0.02% hits; AID 602332; also: series mostly up to about 76 µM; % of control where 0% means no effect; nearly all actives have a fitted effect of over 35% in size
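Stably transfected U87-MG glioma cells carrying a GRP78-based luciferase sensor; 16 h compound incubation. Luminescence end-point read 10 min after Bright-Glo addition at room temperature.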
GLS inh = blocks human kidney-isoform glutaminase activity | O94925 | GLS enzymatic activity, qHTS titration | Potency, µM (highest dose often 45.5 µM), for inactives: at the top dose activity change, negative = inhibition, actives largely listed as inhibitors | 410,000 compounds, 0.21% hits | AID 624170; also: % is scaled to controls: 0 for no effect and ±100 for the full control effect
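Human kidney-isoform GLS in 45 mM KH2PO4 pH 8.2, 0.02% Tween-20, with compound, started with 1mM L-Glutamine (added stock). Glutamate oxidase/HRP/Amplex red coupled fluorescence read at start and after 30 min at RT.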
* marks the source's active call; other numbers are inactive results; i = inactive; ? = inconclusive; · = no result given; ! = a repeat was not active; [ ] = remark or other dose. Rows were chosen to be rich in hits. Some 2.3% of all compounds tested hit in one or more screens of this group. Calls follow the shape of the dose curve; as a rule, active = well fitted curve in the direction sought with a large enough effect; inconclusive = small, poorly fitted or top-dose-only effect, or another doubt; inactive = no such curve, though single readings can be large; an effect the other way counts as inactive or inconclusive. Potency is read from the fitted curve at half-maximal effect.

SMILES	ALOX12 inh	PTHR1 ag	GLP1R inv ag	GLP-1R agonist	Glioma ERSR ind	GLS inh
CC12CC3CC(C)(C1)CC(C(=O)NC(=S)N1CCCCC1)(C3)C2	25µM*	i	?	3%	-3%	15%
COc1cc2nc(Nc3cccc(C)c3)nc(N)c2cc1OC	-24%	-22%	?	·	-7%	-4%
Cc1ccc(C)n1C1C(=O)N(Cc2ccc(C(C)C)cc2)c2ccc(OC(F)(F)F)cc21 (configuration not stated)	16µM*	·	·	·	·	·
CC(C)C[C@H]1CNC(=S)N1C[C@H]1CCCN1C[C@H](Cc1ccccc1)N1C[C@H](Cc2ccc(O)cc2)N(CC2CCCCCC2)C1=S	40µM*	i	?	-4%	3%	13%
N#Cc1ccccc1N/C=C/C(=O)c1ccc(Cl)cc1	0%	-21%	6.3µM*	11%	-12%	2%
Cc1ccc(C(=O)Nc2ccc(-c3nc4ccccc4s3)cc2)c(C)c1	25%	·	·	·	·	·
Clc1ccc(CN2C3=NCCCN3c3ccccc32)cc1Cl	-14%	i	11µM*	3%	-6%	-1%
Cn1c(NCCO)nc2c1c(=O)n(Cc1ccc(F)cc1)c(=O)n2C	0%	i	45%	1%	-3%	22%
O=c1[nH]nc(Sc2ncnc3sccc23)n1CCc1ccccc1	-26%	-23%	5.6µM*	-7%	-12%	-5%
c1coc(-c2ccc3nncn3c2)c1	?	i	10%	-7%	-4%	6.3µM*
CCc1ccccc1NC(=O)c1cc2c(s1)CN(C(C)C)C2	325%	·	·	·	·	·
CSc1ccc(/C=N/Nc2ccc(F)cc2F)cc1	1.8µM*	·	·	·	·	·
N#Cc1nc(-c2ccc(S(=O)(=O)N3CCCCCC3)cc2)oc1NCc1ccco1	-2%	·	·	·	·	·
CC(=O)NC1C(=O)N(CCN2CCOCC2)c2ccc(Br)cc21 (configuration not stated)	32µM*	i	11%	2%	0%	?
NNc1cc(Cl)c(Cl)cc1Cl	7.1µM*	·	·	·	·	·
Cc1ccc(F)cc1CNC(=O)c1cc(COc2ccc3ncccc3c2)on1	14%	-25%	?	14%	-6%	0%
N/C(=N\OC(=O)c1cc([N+](=O)[O-])ccc1Cl)c1ccccn1	479%	-30%	3%	5%	-5%	6%
O=S(=O)(c1ccccc1)N1CCN(Cc2ccccc2C(F)(F)F)CC1	?	-5%[57.5 µM]	?	7%	1%	-13%
CCOC(=O)[C@H]1[C@H]2COc3ccc(Br)cc3[C@@H]2N2C(=O)c3cc(Br)ccc3NC(=O)[C@@]12C	4%	-14%	2.8µM*	-2%	-4%	3%
COc1cccc(C2=NN(C(=O)c3cccs3)C(c3ccc4nccnc4c3)C2)c1 (configuration not stated)	-3%	·	·	·	·	·
CC(C#N)Sc1nc(-c2cccs2)cc(C(F)(F)F)c1C#N (configuration not stated)	-19%	·	·	·	·	·
COC(=O)c1c(C)[nH]c(C(=O)CSc2cc(F)ccc2F)c1C	42%	·	·	·	·	·
Cc1ccc(NC(=O)c2cc3c(s2)CCC3)cc1C	0%	·	·	·	·	·
COc1ccccc1C(=O)NNc1ncc(C)s1	2%	i	2%	15%	-1%	6.3µM*
O=C(c1ccc(Br)cc1)c1coc2ccc(O)cc12	22µM*	-14%	9%	11%	5%	0%
COc1ccc(NC2CC(=O)N(c3cc([N+](=O)[O-])ccc3C)C2=O)cc1 (configuration not stated)	-17%	-4%	-6%	6%	-1%	7.1µM*
O=C(CN1c2ccccc2Sc2ccccc21)N/N=C/c1ccc(Cl)cc1	167%	i	3.2µM*	3%	-2%	3%
Clc1ccccc1C1=Nn2c(nnc2-c2ccncc2)SC1	-15%	-5%	1.1µM*	-10%	-9%	-4%
CCCC(C)NC(=O)c1csc(CC)c1 (configuration not stated)	30%	·	·	·	·	·
CCn1c(SCC(=O)Nc2cc3c(cc2C(C)=O)OCO3)nnc1C1CC1	-1%	·	·	·	·	·
